Experimental data published in PubChem BioAssay AID1626 (SRMLSC, 2009).
The campaign covered roughly 220,000 compounds. About 2,000 (0.91%) were called active. Not shown: some 2% with an inconclusive outcome. These entries were drawn from the full list. Results with a measured potency or affinity are listed apart. Values without a mark were called inactive. No stated cut-off is given here; in the data, inconclusive means inhibition above about 80% without an active follow-up result; inactive means below that; test concentration not stated here.

Assay: M. tuberculosis H37Rv growth inhibitors, H37Rv strain (AID 1626);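 further: bacteria incubated seven days before Alamar blue readout; 0% = bacteria only wells and 100% = bacteria with antibiotic wells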
Conditions: active compounds read high, concentration not given here

Row | Structure (SMILES) | inhibition [%]
1 | CN1C(=O)NC(=O)/C(=C\C=C\c2ccccc2[N+](=O)[O-])C1=O | 3.14
2 | N#C/C(=C/c1ccc(Br)s1)C(=O)NCCc1c[nH]c2ccccc12 | -14
3 | N#C/C(=C\c1ccc(N2CCOCC2)o1)C(=O)NCCc1ccccc1 | 1.46
4 | O=C(Nc1ccccc1)N(Cc1ccccc1)Cc1ccccc1 | 9.83
5 | C=CCNC(=O)Nc1cc(Cl)ccc1OC | -2.63
6 | Cc1cc(C(=O)COc2ccc3ccc(=O)oc3c2)c(C)n1C | -5.12
7 | CC(=O)c1cccc(OCC(=O)c2cc(C)n(-c3cc(C)on3)c2C)c1 | 17.2
8 | Cc1ccc2occ(C3N[C@H](C(=O)O)CS3)c(=O)c2c1 (stereo partly specified) | -2.55
9 | COc1ccc(NS(=O)(=O)c2ccc3nc(COc4ccc(C#N)cc4)[nH]c3c2)cc1 | 12.1
10 | COc1ccc(NS(=O)(=O)c2ccc3nc(COc4ccc5ccccc5c4)[nH]c3c2)cc1 | 15.1
11 | CC(=O)c1c(C)nn(CC(O)Cn2c3c(c4cc(C)ccc42)CCCC3=O)c1C (stereo unspecified) | 7.8
12 | COc1ccc(-n2nnc3c(=O)n(CC(=O)N4CCC(Cc5ccccc5)CC4)cnc32)cc1 | -2.81
13 | COc1cccc(-n2nnc3c(=O)n(CC(=O)N4CCC(Cc5ccccc5)CC4)cnc32)c1 | 2.62
14 | O=C1[C@@H]2[C@@H]3C[C@@H]([C@H]4ON=C(c5ccc(OCc6ccccc6)cc5)[C@@H]34)[C@@H]2C(=O)N1c1ccc2c(c1)OCO2 | 0.02
15 | O=C(Nc1ccc(-c2cnco2)cc1)c1ccc(Cl)cc1 | -6.64
16 | O=C(Nc1ccc(-c2cnco2)cc1)c1ccccc1 | 3.05
17 | Cc1cc(C(C)(C)C)ccc1OCCn1ccnc1 | -6.1
18 | O=C(Cc1ccccc1)N/N=C/c1ccccc1Cl | 7.74
19 | Cc1cccc(-c2noc(CCC(=O)Nc3ccc(C(N)=O)cc3)n2)c1 | 0.33
20 | O=C(O)CCc1nc(-c2ccc(Cl)cc2)no1 | -0.01
21 | CCOC(=O)c1cccc(NC(=O)CCc2nc(-c3ccccc3F)no2)c1 | 66.8
22 | COc1ccc(-c2noc(CCCC(=O)Nc3ccc(C(N)=O)cc3)n2)cc1 | -9.14
23 | Cc1cccc(-c2noc(CCC(=O)Nc3ccccc3)n2)c1 | 1.97
24 | Cc1cccc(-c2noc(CCCC(=O)Nc3ccc(C(N)=O)cc3)n2)c1 | 0.64
25 | CC(C)CNC(=O)CCc1nc(-c2ccccc2)no1 | -9.52
26 | Cc1ccc(-c2noc(CCC(=O)Nc3ccccc3C)n2)cc1 | 13.8
